Source: PubChem BioAssay
KCNQ2 pot: potentiators of rat KCNQ2 potassium channel; AID 2239, 2010; B-score at 10 µM; CHO-K1 KCNQ2, FluxOR thallium flux fluorescence; active compounds read high; 310,000 compounds, 0.54% hits; Potassium voltage-gated channel subfamily KQT member 2 (Rattus norvegicus), O88943;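 active means fluorescence ratio B-score at least 3 SD of library B-scores, with initial fluorescence B-score within 3 of them, cut at about 5.3 in these data; same plate scores as AID 2156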;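 further: B-score of peak minus minimum over baseline fluorescence ratio after K+ and Tl+ stimulus; positive B-score means potentiation of KCNQ2 with more thallium influx and brighter signal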
Target sequence (O88943 whole entry, looked up): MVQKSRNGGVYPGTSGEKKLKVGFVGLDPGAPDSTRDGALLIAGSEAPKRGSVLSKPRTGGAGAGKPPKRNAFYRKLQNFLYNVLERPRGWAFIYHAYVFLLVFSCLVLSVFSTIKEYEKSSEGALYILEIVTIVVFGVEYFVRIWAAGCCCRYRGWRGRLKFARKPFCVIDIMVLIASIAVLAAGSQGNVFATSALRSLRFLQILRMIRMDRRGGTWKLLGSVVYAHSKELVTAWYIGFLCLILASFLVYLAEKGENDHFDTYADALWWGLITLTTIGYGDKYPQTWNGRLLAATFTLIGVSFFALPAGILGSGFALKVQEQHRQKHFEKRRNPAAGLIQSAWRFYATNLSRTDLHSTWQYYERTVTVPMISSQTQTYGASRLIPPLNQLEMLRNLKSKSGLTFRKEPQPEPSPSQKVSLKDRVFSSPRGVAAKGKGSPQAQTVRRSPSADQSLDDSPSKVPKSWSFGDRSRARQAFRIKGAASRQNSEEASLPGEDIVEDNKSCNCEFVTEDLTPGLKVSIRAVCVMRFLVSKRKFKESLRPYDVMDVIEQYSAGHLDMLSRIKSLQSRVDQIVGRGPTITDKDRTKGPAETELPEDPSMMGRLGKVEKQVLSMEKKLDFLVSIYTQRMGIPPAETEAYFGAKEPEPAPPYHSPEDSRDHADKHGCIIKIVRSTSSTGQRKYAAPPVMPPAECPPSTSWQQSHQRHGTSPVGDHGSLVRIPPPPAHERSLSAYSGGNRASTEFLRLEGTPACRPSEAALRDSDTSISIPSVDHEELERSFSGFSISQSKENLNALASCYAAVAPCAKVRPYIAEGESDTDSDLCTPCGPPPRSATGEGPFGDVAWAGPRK
KCNQ2 inh: rat KCNQ2 potassium channel inhibitors, primary screen, cell-based, CHO-K1, FluxOR thallium flux, B-score. Potassium voltage-gated channel subfamily KQT member 2 (Rattus norvegicus), O88943. 20 min; active compounds read low. B-score at 10 µM. 310,000 compounds, 1.1% hits;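 active means fluorescence ratio B-score at most minus 3 library SDs, with starting brightness B-score within 2 library SDs, cut at about -5.5 in these data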
* marks the source's active call; other numbers are inactive results; i = inactive; . = no result shown. A selection: hits, their analogues and other compounds. The true share with any hit is near 1.6%.

SMILES | KCNQ2 pot | KCNQ2 inh
O=C(NCc1ccc2c(c1)OCO2)NC12CC3CC(CC(C3)C1)C2 | 25* | i
COc1cccc(C(c2nnnn2CCc2ccccc2)N2CCN(c3ccccc3)CC2)c1OC (stereo not given) | -6.7 | -6.7*
COc1ccc(NC(=O)Cc2ccccc2)cn1 | . | i
O=C(CCN1CCc2ccccc21)c1ccc2c(c1)OCCO2 | 0.36 | i
S=C(Nc1ccccc1)Nc1ccc(OCc2ccc(Cl)cc2Cl)cc1 | . | i
COCCn1c(SCC(=O)NCC2CCCO2)nc2c([nH]c3ccccc32)c1=O (stereo not given) | 0.89 | i
Cc1ncc(C[n+]2csc(CCOC(=O)CC34CC5CC(CC(C5)C3)C4)c2C)c(N)n1 | . | i
CC(C)CN(C(=O)COC(=O)Cc1n[nH]c(=O)c2ccccc12)C1CCS(=O)(=O)C1 (stereo not given) | . | i
O=C(CCC(=O)c1cccs1)NCc1cccc(Cl)c1 | -6.3 | -6.3*
CCOC(=O)c1cc2c(=O)n3ccccc3nc2n(CCOC)c1=NC(=O)C(C)(C)C | 9.7* | i
CC(=O)N1CCN(C(=O)c2ccc(OC3CCN(CCc4ccccc4)CC3)cc2)CC1 | 0.04 | i
Cc1cc(C)c2c(=O)n(CC(=O)NCCCN3CCN(c4ccccc4F)CC3)sc2n1 | -9.9 | -9.9*
CC1CC(C)CN(C(=O)CCn2c(=O)oc3ccccc32)C1 (stereo not given) | 0.03 | i
CN(CCc1ccccc1)C1CCCN(C(=O)Cn2cccn2)C1 (stereo not given) | 0.04 | i
O=C(Nc1scc(-c2ccccc2)c1C(=O)O)c1ccccc1F | . | i
Cc1ccc(Cn2c(O)c(N=O)c3ccccc32)cc1 | -6.7 | -6.7*
CCOC(=O)C1CCN(C(=O)c2ccc(OCC(=O)Nc3cccc(C(F)(F)F)c3)cc2)CC1 | -6.5 | -6.5*
Cc1cccc(N2CCN(CC(=O)NCc3ccc(Cl)cc3)CC2)c1C | . | i
O=c1c2ccccc2nc(COc2ccccc2)n1/N=C/c1ccc(O)c(O)c1 | . | i
COc1cc(=O)[nH]c(SC(C)C(=O)Nc2cc(C)on2)n1 (stereo not given) | 1.7 | i
COc1ccc(S(=O)(=O)N2CCN(Cc3cccc(F)c3)CC2)cc1 | . | i
CCN(CC)S(=O)(=O)c1ccc(-n2cnc3cc(C)c(C)cc32)nc1 | . | i
Cc1ccc2c(c1)cc(CN(CCc1ccccc1)C(=O)N1CCOCC1)c1nnnn12 | . | i
O=C(NC(Cc1c[nH]c2ccccc12)C(=O)O)c1cccs1 (stereo not given) | . | i
CCCCN(S(=O)(=O)c1ccccc1)S(=O)(=O)c1ccccc1 | -6 | -6*
SMILES | KCNQ2 pot | KCNQ2 inh
Cc1cccc(CCN2CCC(C(=O)c3ccc(NS(C)(=O)=O)cc3)CC2)n1 | . | i
Clc1ccc(-c2nnc(-c3ccccc3)c(-c3ccccc3)n2)cc1 | -6.2 | -6.2*
CC(C)(C)OC(=O)N1CC=C2C(C#N)=C(N)C(C#N)(C#N)C(c3cccs3)C2C1 (stereo not given) | -6.2 | -6.2*
Cc1cc(C)c2nc(NNC(=O)c3cc(=O)c4ccccc4o3)sc2c1 | 0.55 | i
CC(C)(C)c1ccc(S(=O)(=O)Nc2noc3ccccc23)cc1 | 2.2 | i
Cc1ccc(C(=O)c2c3ccccc3[n+]([O-])n2CCC(N)=O)cc1 | 0.09 | i
O=C(COc1ccc(F)cc1)N1c2ccccc2CCc2ccccc21 | . | i
Cc1cc(C)nc(SC2c3cccc4cccc(c34)C2NS(=O)(=O)c2ccccc2)n1 (stereo not given) | -5.7 | -5.7*
Cc1nc(N2CCN(c3ccccc3)CC2)nc2c1C(=O)CC(c1ccccc1)C2 (stereo not given) | -6.1 | -6.1*
COc1ccc(OC)c(S(=O)(=O)NC2CCCCNC2=O)c1 (stereo not given) | . | i
c1ccc(-c2ccc3c(c2)c2c4n3CCN=C4CCC2)cc1 | -7.5 | -7.5*
O=C(N/C(=C/C=C/c1ccccc1)C(=O)N1CCOCC1)c1ccccc1Br | . | i
COC(=O)[C@@H](Cc1c[nH]c2ccccc12)NC(=O)CNC(=O)c1ccccc1OC | . | i
Cn1nnc2c[n+](CC(=O)c3ccc(Cl)cc3)cc(Br)c21 | -6.1 | -6.1*
Cc1cc(Nc2ccccc2)nc(NCc2ccccc2)n1 | -6.2 | -6.2*
CC1(C)CC(=O)C=C(c2cccs2)C1 | 0.12 | i
Cc1nnc(N)s1 | 1.3 | i
Cc1cccc(NC(=S)NC(=O)c2cccs2)n1 | 1.5 | i
Cc1ccc(S[C@@H](CCN2CC[C@H](C)CCC2=O)c2ccccc2)cc1 | . | i
